Fh CTSL1 inh – cathepsin L1 inhibition, PFM18AAP counter-screen | recombinant F. hepatica cathepsin L1, Z-Leu-Arg-MCA fluorescence | inhibition, % at 5.96 µM | AID 1906 | 300,000 compounds, 0.49% hits;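 active = inhibition above the mean of all tested compounds plus 3 SD, set per screening campaign, cut at about 17% in these data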;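 also: 0% = plate median of test compound wells and 100% = 1 µM Z-Phe-Ala-diazomethylketone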
m5-HT2A agonist – agonists of mouse serotonin 5-HT2A receptor (HTR2A) | AID 624169 | activation, % at 7.6 µM | P35363 | 360,000 compounds, 0.66% hits | CHO-K1 mHTR2A beta-arrestin complementation, luminescence; percent of 30 µM serotonin response;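 active = activation above a run cutoff, the mean activation of all tested compounds plus 3 SD, cut at about 14% in these data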;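 also: 0% = plate median of compound wells and 100% = 30 µM serotonin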
Target sequence (P35363 whole entry, looked up): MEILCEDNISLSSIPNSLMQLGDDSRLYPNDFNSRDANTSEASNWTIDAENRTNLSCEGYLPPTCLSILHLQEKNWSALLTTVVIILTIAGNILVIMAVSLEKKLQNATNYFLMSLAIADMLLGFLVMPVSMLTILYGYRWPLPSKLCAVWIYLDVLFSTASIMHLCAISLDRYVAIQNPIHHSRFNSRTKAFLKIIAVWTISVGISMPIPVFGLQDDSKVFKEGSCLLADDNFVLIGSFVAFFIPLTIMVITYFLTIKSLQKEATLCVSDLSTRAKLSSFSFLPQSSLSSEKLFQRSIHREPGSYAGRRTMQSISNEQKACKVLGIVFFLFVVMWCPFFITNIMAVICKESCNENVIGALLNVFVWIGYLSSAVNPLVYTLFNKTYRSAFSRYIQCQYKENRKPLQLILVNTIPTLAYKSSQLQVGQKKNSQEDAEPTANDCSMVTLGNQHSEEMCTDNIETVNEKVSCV
HDAC3 inhib – inhibitors of human histone deacetylase 3 | O15379 | recombinant HDAC3, fluorogenic peptide/trypsin coupled, fluorescence | inhibition, % at 8.3 µM | 320,000 compounds, 0.15% hits | AID 2718; in the data active = inhibition above about 26%, passing the limit was not always enough; inconclusive = no clear call, values can overlap the other calls
LANA-H2B inh – blocks KSHV LANA binding to histone H2A/H2B; Q9QR71; cell-free LANA-H2A/H2B peptide, fluorescence polarization; inhibition, % (test concentration not listed); 320,000 compounds, 0.6% hits; in the data active = inhibition mostly above about 10%, no sharp cut-off; inactive = mostly below about 6.7%
An asterisk follows results filed as active; ? = inconclusive; nt = not tested or not shown; + = active, no number; ! = not confirmed by another sample. Most compounds without a hit are left out; they make up all but 1.7% or so of the library.

SMILES	Fh CTSL1 inh	m5-HT2A agonist	HDAC3 inhib	LANA-H2B inh
O=C(c1ccc(O)cc1)c1ccc(C(=O)c2ccc(O)cc2)cc1	1	7	-4	13*
N#Cc1cccnc1N1CCN(C(=O)c2ccc3c(c2)S(=O)(=O)c2ccccc2C3=O)CC1	1	3	15	1
O=C1c2ccccc2C(c2nnnn2Cc2ccccc2)N1Cc1cccs1 (configuration not stated)	nt	-5	nt	nt
CCN(CC(=O)Nc1ccc2c(c1)OCCO2)C(=O)c1ccc(CS(C)(=O)=O)cc1	nt	6	2	0
COc1ccc(-c2cc(C(=O)N3CC4(C)CC3CC(C)(C)C4)no2)cc1OC (configuration not stated)	17*	3	-6	55*
CCCn1c(CCNc2nc(-c3cccc(Br)c3)cs2)nc2ccccc21	nt	0	nt	nt
O=C(c1ccc(S(=O)(=O)Nc2ccccc2F)cc1)N1CCCC1	nt	1	nt	nt
CCOC(=O)C1=C(CSc2nc(-c3ccccc3)ccc2C#N)OC(N)=C(C#N)C1c1ccccc1 (configuration not stated)	-2	4	8	198*
CC(C)(C)[C@]1(O)CCN2C[C@H]3c4ccccc4CCc4cccc(c43)[C@@H]2C1	-3	-5	-4	24*
CCOc1ccc(NC(=O)Nc2ccc3nsnc3c2)cc1	4	-3	-2	-9
O=C1CCc2cc(S(=O)(=O)NCc3ccccc3)cc3c2N1CC3	0	-2	?	6
COCCN(C(=O)CCl)C(C(=O)NC1CCCCC1)c1ccccc1C (configuration not stated)	27*	4	-12	1
O=C(CCCN1C(=O)c2cccc3cccc(c23)C1=O)N1CCN(c2ccccc2)CC1	-2	6	-4	17*
CC(=O)Nc1cc2nc(C)n(Cc3ccccc3[N+](=O)[O-])c2nc1C	-1	-2	-4	0
Nc1ccc(N)c(C(=O)O)c1	-1	2	2	-0.2*
Cc1ccc2c(c1)c1nc3ccccc3nc1n2C	3	3	2	7
COCCn1c(/C=C/c2ccccc2)nc2ccccc21	5	-2	-23	-127*
COc1ccc(-c2cn(CCc3c[nH]c4ccccc34)nn2)cc1	-16	2	-2	1
O=C(Cn1c(NCCCCl)nc2ccccc21)c1ccccc1	nt	-9	-1	0
O=S(=O)(NC1CCCCC1Sc1ncccn1)c1ccccc1 (configuration not stated)	2	2	0	13*
CN(C)CCCN1c2ccccc2CCc2ccc(Cl)cc21	-1	-5	2	15*
CC(C)Cc1ccc(CN2CCCC(NC(=O)c3cccc(-n4cnnc4)c3)C2)cc1 (configuration not stated)	3	-7	1	53*
NC(=S)N/N=C/c1ccc(/C=N/NC(N)=S)cc1	32*	5	0	-14
Cc1cccc(CCNC(=O)CCS(=O)(=O)c2ccc(Br)cc2)c1	7	-2	2	18*
CCc1ccccc1NC(=S)N1CCN(c2ccccc2F)CC1	19*	-2	-8	-3
SMILES	Fh CTSL1 inh	m5-HT2A agonist	HDAC3 inhib	LANA-H2B inh
Cc1nn(-c2ccccc2)nc1C(=O)OCC(=O)N1CCC(C)CC1	nt	5	-10	0
O=C(Oc1ccc2c(-c3ccccc3)cc(=O)oc2c1)c1cccs1	-1	1	1	12
COC(=O)c1ccc(Cn2c(C)c(C(=O)NCc3ccco3)sc2=O)o1	nt	5	nt	nt
CS(=O)(=O)Nc1ccc([N+](=O)[O-])cc1Oc1ccccc1	-3	-4	7	32*
O=C(NC1CCC1)C1CCC(=O)N(Cc2cccc(F)c2)C1 (configuration not stated)	nt	-1	-7	38*
CN1CCN(c2ccc(CNS(=O)(=O)c3ccsc3)cc2)CC1	-1	0	1	0
CC1CCCCN1C(=O)C1CCN(c2nc(-c3ccccc3)nc3c2CCC3)CC1 (configuration not stated)	3	-2	5	2
Cc1ccc(S(=O)(=O)c2c(C)nn(C(C)(C)C)c2OC(=O)c2ccco2)cc1	-1	-5	2	15*
Cc1ccc(C(=O)CSc2cc(C)[nH]c(=O)n2)cc1	-4	-4	34*	0
O=C(COC(=O)CNC(=O)C1CCCCC1)Nc1ccc2c(c1)OCCO2	34*	0	-4	1
NC(=O)CSc1nc2cc(Cl)ccc2c(=O)n1C1CCCCC1	3	-9	6	6
COc1cccc(OCCOc2c(OC)cccc2OC)c1	-1	2	1	14*
O=C(Cc1cccs1)NCc1ccco1	2	-3	-1	4
Cc1ccc(OCCN2CCC2(C)C(=O)Nc2ccc3c(c2)OCO3)cc1 (configuration not stated)	nt	-7	nt	nt
O=C1C(O)=C(O)C(=O)c2ccccc21	61*	6	3	13
CC(OC(=O)c1ncc(Cl)c(Cl)c1Cl)C(=O)NC1(C#N)CCCCC1 (configuration not stated)	-2	-3	-5	-4
O=C(O)c1ccccc1C(=O)NCc1ccc(F)cc1	-5	0	-2	20*
CCN(CC(=O)Nc1cc(Cl)ccc1Cl)C(=O)c1ccc(-n2cccn2)cc1	nt	-5	3	-4
Cc1ccc(CNS(=O)(=O)c2ccc(C(F)(F)F)cc2)n1C	1	-1	6	-4
CCOc1ccccc1Cn1c(=O)sc2ccccc21	3	-1	1	37*
COCC(C)n1c(C)cc(C(=O)COC(=O)c2ccc3ncsc3c2)c1C (configuration not stated)	-2	1	4	2
COc1ccc(OC)c(C2CC(=O)N3CN(c4cccc(Cl)c4C)CSC3=C2C#N)c1 (configuration not stated)	5	1	37*	1
COc1ccc(C2CC(c3cccs3)=NN2C(=O)CCl)cc1OC (configuration not stated)	58*	-2	8	-1
CCOC(=O)CCCCCC(=O)Nc1ccc2c(c1)CC(=O)N([C@H](C)CO)C[C@H](C)[C@H](CN(C)S(=O)(=O)c1ccc(OC)cc1)O2	nt	-2	5	11
CC(=O)c1ccccc1NC(=O)COC(=O)Cc1cccc(C(F)(F)F)c1	nt	14	19	3
SMILES	Fh CTSL1 inh	m5-HT2A agonist	HDAC3 inhib	LANA-H2B inh
CS(=O)(=O)c1ccc(C(=O)CN2C(=O)NC3(CCCc4ccccc43)C2=O)cc1 (configuration not stated)	nt	3	-4	17*
CC1CCCC(NC(=O)CCNC(=O)c2ccc([N+](=O)[O-])cc2)C1C (configuration not stated)	-1	3	-5	-3
O=C(CSc1nnc(CNC(=O)c2cccs2)o1)NCCc1ccccc1	4	0	5	36*
COc1ccc(NC(=O)CN(C)C(=O)C(Sc2ccccc2)c2ccccc2)cc1 (configuration not stated)	nt	-1	0	60*
CC(C)(C)c1nnc(N/N=C/c2cc(Br)ccc2O)n(N)c1=O	0	-9	10	+
COc1ccc(NC(=O)c2ccc(CN3CCN(c4ccccc4)CC3)cc2)cc1	-1	5	-3	-2

High-throughput results: PubChem BioAssay, several laboratories
